Only some compounds are listed: those with a hit (about 4.8% of all), similar ones and a draw of the others.
DAX1 inh-1 = inhibitors of human orphan nuclear receptor DAX1 (NR0B1) | P51843 | HEK293 Gal4-DAX1 luciferase reporter, luminescence | inhibition, % at 6.75 µM | 340,000 tested, 0.99% active;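 active = inhibition above the mean over all tested compounds plus 3 SD, cut at about 4.2% in these data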;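 note: inhibition shows as a rise in luminescence from relieved DAX1 repression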
ssDAF12 agonist = activates DAF-12 receptor from parasite S. stercoralis. activation, % at 6.8 µM. 370,000 tested, 1% active. HEK293 ssDAF-12/GRIP1 lit1-tk-luc reporter, luminescence; % of 3 µM dafachronic acid response;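 active = activation above the mean over all tested compounds plus 3 SD, cut at about 0.9% in these data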
SMARCA2 activ = increases SMARCA2 function in MMTV reporter cells; 370,000 tested, 1% active; activation, % at 9.1 µM; AID 652017; MG213 cells, MMTV-luciferase reporter, dexamethasone, overnight; in the data active = activation above about 7.8%
DAX1 inh-2 = inhibitors of DAX1 repression of SF-1 activated StAR promoter | HEK293T StAR-luciferase reporter, SF-1/DAX-1 repression relief | inhibition, % at 6.8 µM | 370,000 tested, 1.1% active;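 active = inhibition above the mean over all tested compounds plus 3 SD, cut at about 3.6% in these data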;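 note: higher inhibition means more luminescence from relief of DAX-1 repression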
hcDAF12 agonist = activators of H. contortus DAF-12 nuclear receptor; HEK293 hcDAF-12 lit1-tk-luc reporter, luminescence; 0% DMSO, 100% Δ7-dafachronic acid; activation, % at 6.8 µM; 370,000 tested, 1.4% active; AID 652067;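 active = activation above the mean of all tested compounds plus 3 SD, cut at about 5.5% in these data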
hgDAF12 agonist = activates the H. glycines DAF-12 receptor ligand-binding domain; activation, % at 6.8 µM; 370,000 tested, 1.8% active; HEK293 GAL4-hgDAF12 UAS-luciferase reporter, agonist luminescence; normalized to butyrate control;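 active = activation above a cutoff set at the mean of all screened compounds plus 3 SD, cut at about 10% in these data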
DAX1 inh confirm = NR0B1 (human) inhibition, confirmation; AID 652134; 2,400 tested, 87% active; inhibition, % at 6.8 µM; shares compounds with DAX1 inh-2; HEK293T StAR-promoter luciferase reporter, SF-1/DAX-1 repression;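 active = inhibition above the average of every tested compound plus 3 SD, cut at about 3.8% in these data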;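 note: active compounds raise luminescence by relieving repression of the StAR reporter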
Target sequence (P51843 whole entry, looked up): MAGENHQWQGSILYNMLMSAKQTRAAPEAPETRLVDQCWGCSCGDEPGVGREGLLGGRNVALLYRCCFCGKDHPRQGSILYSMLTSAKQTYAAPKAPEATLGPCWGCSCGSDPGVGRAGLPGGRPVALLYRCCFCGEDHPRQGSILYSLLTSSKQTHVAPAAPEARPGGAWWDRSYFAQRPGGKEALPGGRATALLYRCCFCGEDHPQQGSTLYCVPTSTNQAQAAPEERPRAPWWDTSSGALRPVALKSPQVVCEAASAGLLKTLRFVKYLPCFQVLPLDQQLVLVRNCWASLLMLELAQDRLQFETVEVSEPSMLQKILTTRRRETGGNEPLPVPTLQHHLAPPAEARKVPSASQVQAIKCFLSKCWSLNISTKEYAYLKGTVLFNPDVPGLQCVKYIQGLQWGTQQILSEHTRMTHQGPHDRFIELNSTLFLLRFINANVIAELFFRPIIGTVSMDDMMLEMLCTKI
SF1 mutant ctr = nonselective inhibitor or artifact in SF-1 mutant DAX1 counter-screen; shares compounds with DAX1 inh-2; HEK293 StAR-luciferase, SF-1 AF2 mutant, luminescence; inhibition, % at 6.8 µM; 2,400 tested, 78% active; AID 652136;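 active = inhibition above the mean of all tested compounds plus 3 SD, cut at about 3% in these data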
SMARCA2 conf = SMARCA2 activation, confirmation screen. shares compounds with SMARCA2 activ. MG213 cells, MMTV-luciferase with dexamethasone, luminescence, overnight; MG213 cells expressing E1A, Rb sequestered; DMSO wells 0%, reference activator 100%. activation, % at 9.1 µM. 3,500 tested, 30% active. AID 652260;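 active = activation above its plate's cutoff, the mean activation of tested wells plus 3 SD, cut at about 7.9% in these data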
VP16 Luc act = GAL4-VP16 reporter activation counter-screen. activation, % at 9.1 µM. AID 686939. HEK293 GAL4-VP16 pG5luc reporter, luciferase luminescence; scaled: DMSO wells 0%, SAHA wells 100%. shares compounds with SMARCA2 activ. 3,500 tested, 41% active;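 active = activation above the solvent-only control well mean plus 3 SD, averaged across control plates, cut at about 5.2% in these data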
Of the large screens only hits and unclear results are named; the others gave an inactive call (follow-up assays come after a bar, where shown).

CCn1ccc(C(=O)Nc2ncc(C)s2)n1	DAX1 inh-2 8.9 | DAX1 inh confirm 9.4 | SF1 mutant ctr 4.4
CN(C)CCN1CCN(C(c2cc3ccccc3o2)c2nnnn2C(C)(C)C)CC1 (centres undefined)	none (no result: DAX1 inh-1)
COc1ccccc1NS(=O)(=O)c1cc(NC(=O)c2ccc(NC(C)=O)cc2)ccc1N1CCOCC1	SMARCA2 activ 18, DAX1 inh-2 7.0 | DAX1 inh confirm 10 | SF1 mutant ctr inactive | SMARCA2 conf 16 | VP16 Luc act inactive
N#Cc1ccccc1OCC(=O)Nc1cc(S(=O)(=O)N2CCCCC2)ccc1N1CCOCC1	DAX1 inh-2 6.0 | DAX1 inh confirm inactive | SF1 mutant ctr inactive
CC(=O)Nc1ccc(C(=O)OCc2ccc(F)cc2)cc1	none
CCOc1cnc(-c2ccccc2F)o1	none
CCOC(=O)c1sc(=NC(=O)c2ccc(OC(C)C)cc2)n(C)c1C	none
CC(O)(c1cccc(F)c1)c1nc(-c2ccc(S(C)(=O)=O)cc2)cs1 (centres undefined)	none (no result: DAX1 inh-1)
CCC(=O)Nc1cccc(-c2nc3ccccc3c(=O)o2)c1	none
COC(=O)c1sc2nc(C)cc(C)c2c1N	none
CCC(C)(C)C1CCC2(CC1)NC(=O)N(CC(=O)NC(C)CCc1ccccc1)C2=O (centres undefined)	none
CCCNC(=O)c1ccc(S(=O)(=O)c2ccc(OC)cc2)c([N+](=O)[O-])c1	none
Cc1noc(C)c1-c1ccc(C(=O)Nc2ccc(C(C)C)cc2)c2occc12	none (no result: DAX1 inh-1)
Cc1cccc(S(=O)(=O)N(C)C[C@@H]2OCc3cnnn3CCCC(=O)N([C@H](C)CO)C[C@H]2C)c1	none
CN1CCC[C@H]1CCNc1ccc2c(=O)c3ccccc3n(C)c2c1	SMARCA2 activ 27, DAX1 inh-2 8.1 | DAX1 inh confirm 15 | SF1 mutant ctr 9.6 | SMARCA2 conf 53 | VP16 Luc act 8.6
Cc1nc2cc(Cl)ccc2n1-c1ccccc1	none
Cc1ccc(C)c(N2CCN(C(=O)CCc3nc(-c4cccc(Cl)c4)no3)CC2)c1	DAX1 inh-2 5.1 | DAX1 inh confirm 5.8 | SF1 mutant ctr 3.6
Fc1ccc(-c2nnc(-c3ccc(Cl)cc3Cl)o2)cc1	DAX1 inh-2 5.3, hgDAF12 agonist 12 | DAX1 inh confirm 8.3 | SF1 mutant ctr 3.6
COc1ccc(NC(=O)c2noc3c2CCC3)cc1	DAX1 inh-2 4.9, hgDAF12 agonist 13 | DAX1 inh confirm 13 | SF1 mutant ctr 6.0
O=C(Nc1cccc(-c2ccc(N3CCOCC3)nn2)c1)c1ccccc1Cl	SMARCA2 activ 11, DAX1 inh-2 5.2 | DAX1 inh confirm 5.2 | SF1 mutant ctr 5.0 | SMARCA2 conf 14 | VP16 Luc act 10
O=c1[nH]c(COc2ccc(Cl)cc2Cl)nc2ccccc12	DAX1 inh-2 5.2 | DAX1 inh confirm 13 | SF1 mutant ctr 6.8
Cc1ccc(C)c(OCC(=O)OCc2csc(CC(=O)Nc3ccccc3C)n2)c1	none
COC(=O)[C@]1(C)N[C@H](CN(C)C(=O)Nc2ccccc2)[C@@H]2C(=O)N(C)C(=O)[C@@H]21	none
